Results: PubChem BioAssay AID1159580 (chemical genetic matrix, 2015)
Screen size: about 5,500 compounds; about 2,000 (36%) were called active. Another 18% or so got no clear call; they are omitted. Cut-off read from the data, not from the text of the source: active = normalized growth mostly below about 0.91 (no sharp cut-off); inconclusive = no clear call, values can overlap the other calls; inactive = mostly above about 0.92. This is one part of the list.

Assay: chemical genetic growth profiling, strain panel (AID 1159580);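 note: tested at 20 µM; growth read once vehicle control cultures reached saturation at 30 °C; 1 = growth at the plate median or of vehicle wells; lower values mean less growth of the strain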
Settings: growth OD

Measured: normalized growth

COC(=O)c1ccc2c(c1)N(C)S(=O)(=O)CC2=O
inactive: S. cerevisiae deletion strains, locus YBR229C, strain ROT2, active compounds read low 0.998 | S. cerevisiae deletion strains, locus YDL101C, strain DUN1, active compounds read low 0.964 | S. cerevisiae deletion strains, locus YDR150W, strain NUM1, active compounds read low 0.997 | S. cerevisiae deletion strains, locus YEL061C, strain CIN8, active compounds read low 0.975 | S. cerevisiae deletion strains, locus YGR078C, strain PAC10, active compounds read low 1 | S. cerevisiae deletion strains, locus YHR030C, strain SLT2, active compounds read low 0.994 | S. cerevisiae deletion strains, locus YHR087W, strain rtc3, active compounds read low 1 | S. cerevisiae deletion strains, locus YJR043C, strain POL32, active compounds read low 1.02 | S. cerevisiae deletion strains, locus YJR075W, strain HOC1, active compounds read low 1.01 | S. cerevisiae deletion strains, locus YLR039C, strain RIC1, active compounds read low 0.989 | S. cerevisiae deletion strains, locus YLR058C, strain SHM2 (second series), active compounds read low 1.01 | S. cerevisiae deletion strains, locus YLR085C, strain ARP6, active compounds read low 0.853 | S. cerevisiae deletion strains, locus YLR262C, strain YPT6, active compounds read low 0.998 | S. cerevisiae deletion strains, locus YML094W, strain GIM5, active compounds read low 1 | S. cerevisiae deletion strains, locus YMR219W, strain ESC1, active compounds read low 0.996 | S. cerevisiae deletion strains, locus YMR263W, strain SAP30, active compounds read low 0.994 | S. cerevisiae deletion strains, locus YMR307W, strain GAS1, active compounds read low 0.872 | S. cerevisiae deletion strains, locus YNL128W, strain TEP1, active compounds read low 1.01 | S. cerevisiae deletion strains, locus YNL153C, strain GIM3, active compounds read low 0.932 | S. cerevisiae deletion strains, locus YNL298W, strain CLA4 (second series), active compounds read low 0.987 | S. cerevisiae deletion strains, locus YNL322C, strain KRE1, active compounds read low 0.993 | S. cerevisiae deletion strains, locus YNR030W, strain Alg12, active compounds read low 0.987 | S. cerevisiae deletion strains, locus YPL055C, strain LGE1, active compounds read low 0.99 | S. cerevisiae deletion strains, locus YPL241C, strain CIN2, active compounds read low 0.936 | S. cerevisiae deletion strains, locus YPR135W, strain CTF4, active compounds read low 1.03 | S. cerevisiae strains, strain wild type, active compounds read low 1.01
